This is one part of a sample in which hits are shown more often than they occur.
Pf Dd2 inh: Plasmodium falciparum Dd2 growth inhibition | 120,000 compounds, 4.3% hits | Potency, µM (titrated, usually from 28.9 µM), inactives show at the top dose activity, negative = inhibition, actives largely listed as inhibitors | P. falciparum Dd2 growth, SYBR Green, 72 h | AID 1347417; active = well fitted inhibition curve with a large enough effect;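 also: plate controls were DMSO vehicle for no effect and reference drug for full effect; nearly all actives have a fitted effect of over 65% in size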
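Readout: SYBR Green fluorescence, 485 nm excitation, 535 nm emission, after ~16 h lysis at 37C. Before that, Dd2-infected red cells (2.5% hematocrit) grew 72 h with compound, 29 uM top final concentration.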
An asterisk follows results filed as active; [ ] = remark or other dose. Potency is read from the fitted curve at half-maximal effect.

Screening CCOc1ccc(-c2nc3c(c(SCC(=O)Nc4ccccc4C)n2)Cc2ccccc2O3)cc1 returned Pf Dd2 inh -6%.
Screening CCc1ccccc1NC(=O)c1ccc2c(c1)N(Cc1cc(C)ccc1C)C(=O)c1ccccc1S2(=O)=O returned Pf Dd2 inh 7.1µM*.
For CCNC(=O)[C@@H]1C[C@@H](NC(=O)CO)CN1C(=O)CCc1ccc(O)cc1 the results were Pf Dd2 inh -12%.
Screening Cc1ccccc1NC(=O)c1c(C)oc2ccc(O)c(CN3CCCCCC3)c12 returned Pf Dd2 inh 2.5µM*.
Screening O=C(Nc1cccc(Cl)c1Cl)N1CCC2(CC1)SCC(=O)N2Cc1ccco1 returned Pf Dd2 inh inactive.
Screening Cc1noc(-c2cn(C3CCN(C(=O)c4ccc(OC(F)(F)F)cc4)C3)nn2)n1 (configuration not stated) returned Pf Dd2 inh -18%.
For O=C1NCCOCCCN(C(=O)Nc2ccccc2F)[C@H]2CCC[C@@H]12 the results were Pf Dd2 inh inactive.
`COc1ccc(CSc2nc3ccncc3n2CC(=O)Nc2cc(C)cc(C)c2)cc1` gave Pf Dd2 inh 49%.
For Cc1ccsc1CN1CCc2nc(N(C)C)[nH]c(=O)c2CC1 the results were Pf Dd2 inh -27%[5.79 µM].
For CCC1c2nccn2CCCN1C(=O)Cn1c(=O)oc2ccccc21 (configuration not stated) the results were Pf Dd2 inh 13µM*.
`O=C(Cn1nc2c(cc1=O)CCCCC2)NCCc1nc2ccccc2[nH]1` gave Pf Dd2 inh 1%.
Screening Cc1ccc(N2C(=O)N[C@@H]3CCN(C(=O)c4ccccc4)[C@@H]3C2=O)cc1 returned Pf Dd2 inh 0%[44.1 µM].
Screening Cc1ccc(CN2CCCc3nc(C)nc(-c4ccc(O)cc4)c3C2)cc1 returned Pf Dd2 inh 2.8µM*.
For O=C(Nc1cc2c(cc1C(=O)c1ccccc1Cl)OCCO2)c1ccc(Br)cc1 the results were Pf Dd2 inh 13%.
O=C(Cc1cccc(F)c1)NC1CCN(c2cc(-c3ccc(F)cc3)[nH]n2)C1 (configuration not stated) was read as Pf Dd2 inh 6.3µM*.
Screening OCCOCCn1cnc(-c2ccccc2)c1-c1ccc(-n2cccn2)cc1 returned Pf Dd2 inh -25%.
`CCOC(=O)c1c(NC(=O)C(C)Sc2cn(CCNC(=O)c3c(F)cccc3F)c3ccccc23)sc2c1CCC2` (configuration not stated) gave Pf Dd2 inh 7.9µM*.
`O=C1CCN(Cc2ccccn2)CCCC(c2nc(-c3cccnc3)no2)CCN1` (configuration not stated) gave Pf Dd2 inh inactive.
COc1ccc(CCNC(=O)c2cnc3cc(C)nn3c2)cc1 was read as Pf Dd2 inh 0%[44.1 µM].
For CNC(=O)C1CCN(C(=O)c2cc(COc3ccc4c(c3)OCO4)[nH]n2)C1 (configuration not stated) the results were Pf Dd2 inh -8%.
For COc1cc2c(cc1OC)C(C[C@H]1CN(C(=O)Nc3cccc(C(C)=O)c3)CC[C@H]1CC(=O)O)=NCC2 the results were Pf Dd2 inh -2%.
Cc1ccccc1-n1cc(CN(C)Cc2nc(-c3ccc(C(F)(F)F)cc3)no2)cn1 was read as Pf Dd2 inh 0%.
For CCc1ccccc1NC(=O)CSc1nc2n[nH]c(C)c2c(=N)n1-c1cccc(C)c1 the results were Pf Dd2 inh -10%.
Screening O=C(NCCc1ccc(Cl)cc1)C1CCc2nnc(C3CCN(C(=O)c4cccnc4)CC3)n21 (configuration not stated) returned Pf Dd2 inh inactive.
For COc1cc(NC(=O)Cn2c(N3CCN(c4ccccc4)CC3)nc(C)cc2=O)cc(OC)c1 the results were Pf Dd2 inh 6.3µM*.
`COc1ccc(-c2nnc(C[C@@H]3C[C@@H](C(C)C)[C@H](CO)C=C3C)o2)cc1` gave Pf Dd2 inh 10µM*.
Screening Cn1cnc(CN2CCNc3cc(Nc4ccccc4)ncc3C2)c1 returned Pf Dd2 inh inactive.
c1cc(-c2cc(-c3ccc(N4CCOCC4)nc3)cn3cncc23)ccn1 was read as Pf Dd2 inh inactive.
CNC(=O)[C@@H]1CN(S(=O)(=O)c2c(C)noc2C)C[C@H]1c1n[nH]c(C)n1 was read as Pf Dd2 inh -24%.
Screening CS(=O)(=O)N(C1CC1)C1CCOC2(CCN(C(=O)c3cccc(F)c3)CC2)C1 (configuration not stated) returned Pf Dd2 inh -14%.
CCC(=O)N1Cc2ccccc2CC2(CCN(CC3CCNC3)C2)C1 (configuration not stated) was read as Pf Dd2 inh 9%.
For CC(C)C(=O)N1CCc2ccc(C(=O)NC3CC3)cc21 the results were Pf Dd2 inh inactive.
`CCS(=O)(=O)Nc1ccc(C2(C(=O)NCc3cccc(C)c3)CCC2)cc1` gave Pf Dd2 inh -17%.
COc1ncccc1-c1nc(-c2c(C)noc2C)cc2c1cc(C)n2CCN(C)C was read as Pf Dd2 inh inactive.
Screening O=C1NC(C(=O)N2CCN(c3ncccn3)CC2)CN1Cc1ccccc1 (configuration not stated) returned Pf Dd2 inh -20%.
